Data taken from PubChem BioAssay AID1042 (National Center for Advancing Translational Sciences (NCATS), 2008).
Inconclusive results are not listed. Values without a mark were called inactive.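 The calls were made as follows: active = raised CDH13 expression over DMSO controls, judged by fold change in triplicate runs, no set cutoff; inconclusive = doubtful CDH13 rise, criteria not stated; inactive = no rise, falls in expression ignored.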

Assay: CDH13 Derepression/Induction Secondary Assay for qHTS Assay for Epigenetic Modulators
Details: H358 cells, CDH13 mRNA qPCR, 72 h; hits give high values
Description: NIH Molecular Libraries Screening Centers Network [MLSCN] NIH Chemical Genomics Center [NCGC] MLSCN Grant: 1 X01 MH079860-01 Assay Provider: Elisabeth D. Martinez, University of Texas SW Medical Center NCGC Assay Overview: This secondary assay characterizes selected actives identified in the qHTS of the Locus Derepression (LDR) assay (PubChem AID 597). The LDR assay detects the derepression of a GFP reporter that is stably integrated in a region of the genome of murine c127i mammary cells that is presumably silenced. Compounds that cause derepression of the locus to express GFP are identified by enumerating GFP positive cells using a laser-scanning microplate cytometer. Selected LDR actives were assayed for the induction of CDH13 gene expression, a gene silenced by methylation of its promoter. […]
NCGC Assay Protocol Summary Exponentially growing H358 non-small cell lung cancer cells were treated daily with fresh media containing the indicated concentrations of compounds for 72 hr. Cellular RNA was extracted, quantified, DNAse treated and reverse transcribed. The resulting cDNA was amplified in TaqMan real time quantitative PCR assays (Applied Biosystems) containing validated primers specific for CDH13 (Hs00169908.m1). […] Gene expression was measured by fold-induction over control DMSO-treated samples (36-37 average cycle time). […]

Compound: CN1CSC(=S)N(C)C1
- fold change: 1
